PubChem BioAssay (NCATS)
Results filed as inconclusive are left out. A call without a number means that no potency is given here. Calls of active or inactive are those of the source. Calls follow the shape of the dose curve; as a rule, active = well fitted cell-killing curve with a large enough effect; inconclusive = small, poorly fitted or top-dose-only effect; inactive = no such curve, though single readings can be large or run the other way.

Experiment: qHTS of pediatric cancer cell lines to identify multiple opportunities for drug repurposing: Primary screen for Saos-2 cells (AID 1347097); also: nearly all actives have a fitted effect of over 40% in size
Details: Saos-2 viability, CellTiter-Glo ATP luminescence, 48 h; series mostly up to 46 µM
Excerpt: Drug repurposing or repositioning has been offered as a strategy for drug development in oncology programs. This approach has special potential for childhood cancers and other rare or orphan diseases, where the expected return on new drug development has been a disincentive to pharmaceuticals. […] In this project we exploit the poly-pharmacology of drugs to discover new indications via phenotypic screening of a panel of 19 well-characterized cell lines derived from solid tumors seen in children and adolescents. The goal is to identify approved drugs with previously unrecognized anticancer properties that has the potential to reveal new mechanisms and biological processes involved in carcinogenesis or drug resistance. We employed a titration-based paradigm (quantitative high-throughput screening or qHTS), where all compounds were tested at multiple concentrations for their effect on cell viability. Concentration-response curves (CRCs) were derived directly from the primary screen, and both potency and efficacy values were used to identify compounds with robust bioactivity profiles. We screened the NIH Chemical Genomics Center (NCGC) Pharmaceutical Collection (NPC) and Mechanism Interrogation Plate (MIPE) small molecule collections of approved and investigational compounds against these cell lines; and measured metabolically active cells after 48 hours of compound treatment as a proxy for cell viability. […] Assay Submitter: Nathalia J. Martinez, National Center for Advancing Translational Sciences, National Institutes of Health, Rockville, MD, USA; email: natalia.martinez@nih.gov Shen, M et al. Quantitative high-throughput phenotypic screening of pediatric cancer cell lines identifies multiple opportunities for drug repurposing. Oncotarget 2017 Dec 19;9(4):4758-4772. PMID 29435139.
The cells were obtained from University of North Carolina (UNC), Pediatric Preclinical Testing Program (PPT), and Coriell Institute (CI). qHTS cell viability assay: Cells were assayed in growth media at a density of 500-1,000 cells/well. Five microliters of cells were dispensed into 1,536-well, white, solid-bottom, TC-treated plates (Greiner Bio One) using a multidrop dispenser and incubated at 37 degrees C, 5% CO2, under a humidified atmosphere for 5 hours. Twenty-three nanoliters of compounds and controls (neutral control DMSO or positive control bortezomib at final concentration of 2.3 µM) were subsequently transferred by Kalypsys pintool. For primary screens, the MIPE collection was tested at 11-point dilutions (final concentrations range from 0.78 nM to 46 µM) and the NPC collection at 8-point dilutions (final concentrations range from 0.59 nM to 46 µM). Compounds tested in follow-up screens were assayed at 11-point dilutions. Cells were incubated for 48 hours, followed by addition of 3 µL of CellTiter-Glo (Promega). After a 15 min incubation at room temperature, samples were analyzed for luminescence intensity using a ViewLux High-throughput CCD imager equipped with clear filters.
Potency is read from the fitted curve at half-maximal effect.

SMILES | Potency
C[C@@H]1C[C@@H]([C@H](O)CC2CC(=O)NC(=O)C2)C(=O)[C@@H](C)C1 | 1870 nM (active)
CN(C)CCc1c[nH]c2ccccc12 | inactive
C[N+](C)(C)CCOC(=O)C(O)(c1ccccc1)c1ccccc1 | inactive
CCOC(=O)c1cncn1C(C)c1ccccc1 (stereo not given) | inactive
CN(C)CCc1c[nH]c2cccc(O)c12 | inactive
Cc1ncc2n1-c1ccc(Cl)cc1C(c1ccccc1F)=NC2 | inactive
O=C(NC(=O)c1c(F)cccc1F)Nc1cc(Cl)c(OC(F)(F)C(F)C(F)(F)F)cc1Cl (stereo not given) | inactive
C[C@]12CC[C@H]3[C@@H](CC=C4C[C@@H](O)CC[C@@]43C)[C@@H]1CC[C@@H]2O | inactive
CCN(Cc1ccc(Cl)nc1)/C(=C/[N+](=O)[O-])NC | inactive
c1ccc2nc(N3CCNCC3)ccc2c1 | inactive
C[C@]12CC[C@H]3[C@@H](CCC4=CC(=O)CC[C@@H]43)[C@@H]1CC[C@@H]2O | inactive
CN(C)C(=S)SSC(=S)N(C)C | 133 nM (active)
O=c1[nH]c2cc(Cl)ccc2n1C1CCNCC1 | inactive
CNC(=O)Oc1cccc2ccccc12 | inactive
CCC(=O)O[C@H]1CC[C@H]2[C@@H]3CCC4=CC(=O)CC[C@]4(C)[C@H]3CC[C@]12C | inactive
CC(C)=C[C@@H]1[C@@H](C(=O)OCc2coc(Cc3ccccc3)c2)C1(C)C | inactive
CC[n+]1c(-c2ccccc2)c2cc(N)ccc2c2ccc(N)cc21 | 13300 nM (active)
O=c1n(Cl)c(=O)n(Cl)c(=O)n1Cl | inactive
O=C(N[C@H]1N=C(c2ccccc2F)c2cccc3c2N(CC3)C1=O)c1cc2ccccc2[nH]1 | inactive
C[N+]1(CCC(C(N)=O)(c2ccccc2)c2ccccc2)CCCCC1 | inactive

SMILES | Potency
CCC(=O)OC1(c2ccccc2)CCN(C)CC1 | inactive
COCC(=O)N(c1c(C)cccc1C)C(C)C(=O)OC (stereo not given) | inactive
C[N+]1(C)[C@@H]2CC[C@H]1CC(OC(=O)C(CO)c1ccccc1)C2 (stereo not given in full) | inactive
COP(=O)(OC)C(O)C(Cl)(Cl)Cl (stereo not given) | inactive
c1ccc2c(c1)Sc1ccccc1N2CC1CN2CCC1CC2 (stereo not given) | 26600 nM (active)
Cc1ccc(N=CN(C)C=Nc2ccc(C)cc2C)c(C)c1 | inactive
Cc1ccc([N+](=O)[O-])[c]2c1[O][Hg]2 | 106 nM (active)
NC1(c2ccccc2)CCCCC1 | inactive
OC(O)C(Cl)(Cl)Cl | inactive
CCCCC1C(=O)NC(=O)N(C2CCCCC2)C1=O (stereo not given) | inactive
O=C(CCCCl)c1ccc(F)cc1 | inactive
C[C@]12CC[C@H]3[C@@H](CCC4=CC(=O)CC[C@@]43C)[C@@H]1CC[C@@H]2C(=O)O | inactive
C[C@H]1C(=O)O[C@@H]2CCN3CC=C(COC(=O)[C@](C)(O)[C@]1(C)O)[C@H]23 | inactive
Oc1c(Br)cc(Br)cc1Br | inactive
COP(=O)(OC)OC=C(Cl)Cl | inactive
CC[C@H]1C[C@H]2[C@@H]3CCC4=CC(=O)CC[C@@H]4[C@H]3CC[C@]2(C)[C@H]1O | inactive
CN1CCC(N(Cc2ccccc2)c2ccccc2)CC1 | inactive
CCOC(C(=O)OCCN(C)C)(c1ccccc1)c1ccccc1 | inactive
c1cc2c(c(N3CCNCC3)c1)OCCO2 | inactive
O=C1CN2CCOC2(c2ccccc2Cl)c2cc(Cl)ccc2N1 (stereo not given) | inactive
